PubChem BioAssay AID686979 (National Center for Advancing Translational Sciences (NCATS), 2013)
Values joined by “and” are separate entries in the source; they are usually repeats but may differ in a detail not shown here. Equal values may be shown once. The whole screen tested about 420,000 compounds, of which about 50,000 (12%) were called active. Roughly 26% stayed inconclusive and do not appear here. The sample holds actives, similar compounds and a random draw of the others, so the mix is not that of the screen. Calls follow the shape of the dose curve; as a rule, active = well fitted inhibition curve with a large enough effect; inconclusive = small, poorly fitted or top-dose-only effect; inactive = flat fitted curve, though single readings scatter.

Assay: qHTS for Inhibitors of human tyrosyl-DNA phosphodiesterase 1 (TDP1): qHTS in cells in presence of CPT; also: nearly all actives have a fitted effect of over 55% in size
Details: chicken DT40 Tdp1-/-;hTDP1 cells + 20 nM CPT, ATP luminescence, 48 h; series mostly up to 46.2 µM; activity change, negative = growth inhibition: at the top concentration
Method in brief: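 Chicken DT40 Tdp1-/- cells stably complemented with human TDP1 were seeded at 400 cells/well in medium containing 20 nM camptothecin, exposed to pin-transferred compounds, and grown at 37 °C for at least 48 hr. Viability was read as ATP luminescence.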
% is scaled to controls: 0 for no effect and ±100 for the full control effect; potency is read from the fitted curve at half-maximal effect.

| Structure (SMILES) | Potency | activity change, negative = growth inhibition |
| --- | --- | --- |
| COc1cc(CNCCSc2nnnn2C)ccc1OCc1ccc(Cl)cc1Cl | 16.4 µM (active) | – |
| CC(C)C1C2=C(CC(C)(C)CC2=O)ON1c1ccccc1 (stereo not given) | 25.9 µM (active) | – |
| CCCN(CCC)c1ccc(C(O)c2nnc(-c3ccccc3)o2)cc1 (stereo not given) | – | 2.08% (inactive) |
| Cc1ccc(OCc2nc3ccccc3n2C)cc1 | inactive | – |
| NC(=O)C1CCCN(CC(=O)N2CCN(c3ccccc3)CC2)C1 (stereo not given) | – | -9.01% (inactive) |
| COc1ccc(CNc2c(CO)cnc3c2cnn3C)cc1 | 8.2 µM (active) | – |
| CCOC(=O)NC(=O)C(=CNc1cccc(OC)c1)C(=O)NC(=O)OCC | – | 1.35% (inactive) |
| COC(=O)c1cc(NC(=O)c2sc3ccccc3c2Cl)cc(C(=O)OC)c1 | – | -28.5% (inactive) |
| COc1cc(C(F)(F)F)c(C(=O)N(C)c2ccc(Cl)cc2)cn1 | – | -27.9% (inactive) |
| Nc1nc(CSc2nnnn2-c2ccccc2)nc(Nc2ccccc2)n1 | – | -16% (inactive) |
| CN(C)NC(=O)c1csnc1-c1c(Cl)cccc1Cl | – | 6.02% (inactive) |
| O=C(CCCCn1c(=O)[nH]c2ccccc2c1=O)NCc1ccc2c(c1)OCO2 | – | -19.6% (inactive) |
| CNc1ccc([N+](=O)[O-])cc1C(=O)O | – | 5.24% (inactive) |
| COc1ccc(-n2nc3c(c2NC(=O)c2ccc(N4C(=O)CCC4=O)cc2)CSC3)cc1 | – | 25.1% (inactive) |
| NC(=O)Cn1nc([N+](=O)[O-])nc1Oc1ccc(Br)cc1 | – | -25.2% (inactive) |
| O=C(NCCN1CCOC1=O)C1CCC(=O)N(CCc2ccc(Cl)cc2)C1 (stereo not given) | – | -3.33% (inactive) |
| CSc1ncc(C(=O)NCc2ccccc2Cl)c(C(F)(F)F)n1 | – | -20.8% (inactive) |
| N/C(=N\OC(=O)Nc1ccc(Cl)c(Cl)c1)c1ncc(C(F)(F)F)cc1Cl | – | -26.8% (inactive) |
| Cc1ccc(N(C(=O)c2ccc(CN3CCOCC3)o2)C(C(=O)NCCC(C)C)c2cccs2)c(C)c1 (stereo not given) | – | 11.6% (inactive) |
| Cn1cccc1C(=O)N1CCC2(CC1)CN(c1cccc(-c3ccccc3)c1)C2 | 18.4 µM (active) | – |
| Cn1c(=O)c2c(nc(NCCc3ccccc3)n2Cc2ccccc2)n(C)c1=O | 5.8 µM (active) | – |
| COC(=O)C(C)Oc1ccc2c(-c3cccc([N+](=O)[O-])c3)cc(=O)oc2c1 (stereo not given) | – | -14.6% (inactive) |
| O=c1ccn([C@@H]2O[C@H](COP(=O)(O)OP(=O)(O)OP(=O)(O)O)[C@@H](O)[C@H]2O)c(=O)[nH]1 | – | -29.6% (inactive) |
| CCN(CC)CC(=O)c1c[nH]c2ccc(OC)cc12 | – | 5.15% (inactive) |
| COc1cccc(Nc2ncccc2C(=O)O)c1 | – | -0.267% (inactive) |

| Structure (SMILES) | Potency | activity change, negative = growth inhibition |
| --- | --- | --- |
| N#Cc1c(NC(=O)C2CCCO2)sc2c1CCCCC2 (stereo not given) | – | -15.2% (inactive) |
| NC(=S)NN=Cc1ccc(OC(=O)COc2cc(Cl)c(Cl)cc2Cl)cn1 | 6.51 µM (active) | – |
| Cc1cccc(N(C(=O)c2csnn2)C(C(=O)NCc2ccccc2)c2ccncc2)c1 (stereo not given) | – | -22% (inactive) |
| Cc1cc(C)cc(NC(=O)CSc2nc(=O)n(CCN3CCOCC3)c3c2CCC3)c1 | – | 17.9% (inactive) |
| Cc1ccc(-c2noc(CSc3nnnn3-c3ccccc3)n2)cc1 | – | -3.52% (inactive) |
| COc1ccc(-n2c(SCC(=O)Nc3sc4c(c3C#N)CCCC4)nnc2-c2ccc(O)cc2)cc1 | – | -19.3% (inactive) |
| Cc1cc(C)cc(Oc2c(C(F)(F)F)oc3cc(OCC(=O)O)ccc3c2=O)c1 | – | -5.4% (inactive) |
| Nc1nc(SCC(=O)NN(c2ccccc2)c2ccccc2)n[nH]1 | inactive | – |
| CC(=O)OC[C@H]1O[C@@H](O[C@H]2[C@H](O)[C@@H](OC(=O)c3ccccc3C(=O)O)[C@H](O)O[C@@H]2COC(C)=O)[C@H](O)[C@@H](OC(=O)c2ccccc2C(=O)O)[C@@H]1O | – | 9.29% (inactive) |
| Cc1cc(NC(=O)CS(=O)(=O)c2cn(C)c3ccccc23)no1 | – | -8.42% (inactive) |
| Cc1ccc(Nc2nc(N3CCOCC3)nc(N3CCOCC3)n2)cc1Cl | 23.1 µM (active) | – |
| Nc1nc(/C(=C/CC(=O)O)C(=O)N[C@@H]2C(=O)N3C(C(=O)O)=CCS[C@H]23)cs1 | – | -22.6% (inactive) |
| COc1cccc(NC(=O)C2CCN(c3cc(C)nc4c(-c5ccc(Cl)cc5)c(C)nn34)CC2)c1 | – | -3.96% (inactive) |
| Cc1cc(C)cc(NC(=O)N(C)Cc2ccccc2)c1 | – | -0.4% (inactive) |
| COc1ccc(CC(=O)NC(C)CCc2ccccc2)cc1 (stereo not given) | – | 0.105% (inactive) |
| CCCNC(=O)COc1coc(CN2CCN(Cc3ccccc3)CC2)cc1=O | – | -4.86% (inactive) |
| C[C@H]1CN([C@@H](C)CO)C(=O)CCCn2cc(nn2)CO[C@@H]1CN(C)S(=O)(=O)c1cccs1 | – | -15.7% (inactive) |
| CCOC(=O)c1nc(Nc2ccc(C(=O)OC)cc2)c2ccccc2n1 | 7.31 µM (active) and 16.4 µM (active) | – |
| Nc1ccc2nn(-c3ccc(Cl)cc3)nc2c1 | 6.51 µM (active) | – |
| CCOC(=O)C(C)n1cnc2c(nnn2-c2cccc(OC)c2)c1=O (stereo not given) | – | -3.77% (inactive) |
| CCOC(=O)C1CCN(Cc2ccc(-c3ccccc3)cc2)CC1 | – | 6.78% (inactive) |
| COC(=O)c1ccc(COC(=O)CNC(=O)c2cccc(OC)c2)o1 | – | 1.46% (inactive) |
| CC1=C(C(=O)N(C)C)CC(CC(=O)NCCN2CCOCC2)C(=O)N1Cc1ccccc1 (stereo not given) | – | 1.27% (inactive) |
| Cc1cc(F)ccc1NC1(c2ccccc2)C(=O)c2ccccc2C1=O | – | 3.73% (inactive) |
| CCOC(=O)c1cnc(COc2ccccc2Cl)[nH]c1=O | – | -1.8% (inactive) |
